The source of these data is PubChem BioAssay.

Assay [1] in a line: HepG2 liver cancer cell viability effects, profiling panel, resazurin fluorescence, 24 h, PK04 Diversity Set (AID 1172). Also: test concentration not given here. Particulars: higher = more signal. In general terms: The colour change of resazurin is a common sign of viable cells or microbes.
A short description of assay [2]: basal S. cerevisiae growth modulation, no modifier, primary screen, OD600, strain BY4716, 24 h, basal condition (AID 1173). Particulars: OD600, 24 h, higher = more signal, called active from +8 up or from −8 down.
The nature of assay [3]: MM1S myeloma cell viability, profiling panel, resazurin fluorescence, basal, 24 h, PK04 Diversity Set (AID 1174).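 Also: MM1S multiple myeloma cell line; test concentration not given here.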 Particulars: higher = more signal, called active from +8 up or from −8 down.
Assay [4] has as its target Dihydroorotate dehydrogenase (quinone), mitochondrial (Plasmodium falciparum (isolate 3D7)) (UniProt Q08210). Description: PfDHODH enzyme inhibitors, primary screen, biochemical, C-terminal His tag, absorbance 600 nm (AID 1175).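 Also: recombinant parasite enzyme with a five histidine tag at its C terminus; test concentration not given here.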 Particulars: DCIP absorbance 600 nm, higher = more signal, called active from +8 up or from −8 down.
Assay [5] can be described thus: P. aeruginosa biofilm formation inhibitors, primary screen, strain PAO1, LB-PBS medium, absorbance 600 nm (AID 1176). Also: test concentration not given here. Particulars: P. aeruginosa PAO1 growth/biofilm, A600, 12 h; higher = more signal.
Assay [6] is described as follows: S. cerevisiae RM11-1a growth modifiers, primary screen, strain RM11-1a, OD600, basal, 24 h (AID 1177).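 Also: cultures grown under basal conditions with no added stressor; test concentration not given here.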 Particulars: OD600, 24 h, higher = more signal, called active from +8 up or from −8 down.
The nature of assay [7]: E. coli acrAB mutant growth effects, primary screen, E. coli filamentation inducers, strain DRC39, OD650, 24 h (AID 1178).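 Also: growth measured as culture turbidity by optical density at 650 nm; test concentration not given here.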 Particulars: higher = more signal, called active from +8 up or from −8 down.
The nature of assay [8]: E. coli acrAB mutant growth effects, primary screen, E. coli filamentation inducers, strain DRC39, OD650, 48 h (AID 1179).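 Also: screen aims at cell division blockers that make cells filament.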 Particulars: E. coli DRC39 delta-acrAB growth, higher = more signal, called active from +8 up or from −8 down.
Assay [9] can be described thus: RPMI8226 myeloma cell viability, profiling panel, resazurin fluorescence, basal, 24 h, PK04 Diversity Set (AID 1180).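 Also: RPMI8826 multiple myeloma cell line at 5000 cells per well; test concentration not given here.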 Particulars: higher = more signal.
In assay [10] the target is E3 ubiquitin-protein ligase XIAP (Homo sapiens) (UniProt P98170). Description: XIAP binders, primary screen, biophysical, small-molecule microarray, fluorescence 635 nm (AID 1181).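 Also: score merges 667 nm emission and signal to noise over triplicate slides.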 Particulars: small-molecule microarray binding, higher = more signal.

Structures are written as SMILES. The source made the active and inactive calls. Unless noted, no rule for the calls is given here.

Chain of E3 ubiquitin-protein ligase XIAP (Homo sapiens) (P98170 whole entry, looked up): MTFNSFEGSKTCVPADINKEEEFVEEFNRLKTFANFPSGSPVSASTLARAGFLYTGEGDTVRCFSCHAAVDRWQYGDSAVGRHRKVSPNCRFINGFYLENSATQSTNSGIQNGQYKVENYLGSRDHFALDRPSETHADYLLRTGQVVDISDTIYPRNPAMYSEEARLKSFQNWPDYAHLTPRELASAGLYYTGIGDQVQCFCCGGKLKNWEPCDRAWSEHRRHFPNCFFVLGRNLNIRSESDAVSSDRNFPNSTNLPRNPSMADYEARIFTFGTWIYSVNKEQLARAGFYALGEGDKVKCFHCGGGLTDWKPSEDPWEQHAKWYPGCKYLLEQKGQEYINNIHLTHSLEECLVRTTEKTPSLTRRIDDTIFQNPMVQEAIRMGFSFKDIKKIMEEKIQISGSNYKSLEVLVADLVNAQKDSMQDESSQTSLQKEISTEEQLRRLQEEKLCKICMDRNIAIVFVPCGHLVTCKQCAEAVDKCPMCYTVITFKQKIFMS
Chain of Dihydroorotate dehydrogenase (quinone), mitochondrial (Plasmodium falciparum (isolate 3D7)) (Q08210 whole entry, looked up): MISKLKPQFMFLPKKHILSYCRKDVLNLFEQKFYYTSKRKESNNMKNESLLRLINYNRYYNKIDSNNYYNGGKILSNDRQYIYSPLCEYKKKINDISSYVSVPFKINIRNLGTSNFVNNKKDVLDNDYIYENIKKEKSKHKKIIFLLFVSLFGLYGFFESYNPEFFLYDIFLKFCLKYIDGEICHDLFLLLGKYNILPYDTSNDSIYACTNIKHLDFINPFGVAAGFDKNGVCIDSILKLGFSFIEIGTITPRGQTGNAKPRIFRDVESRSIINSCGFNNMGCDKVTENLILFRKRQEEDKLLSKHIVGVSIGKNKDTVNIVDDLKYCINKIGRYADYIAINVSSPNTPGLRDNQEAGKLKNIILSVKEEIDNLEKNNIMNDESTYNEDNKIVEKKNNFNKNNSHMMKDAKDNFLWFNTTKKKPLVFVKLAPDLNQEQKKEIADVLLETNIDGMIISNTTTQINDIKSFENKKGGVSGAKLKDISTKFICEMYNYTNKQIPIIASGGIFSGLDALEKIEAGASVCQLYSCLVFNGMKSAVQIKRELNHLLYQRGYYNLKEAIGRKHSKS

As for `O=C1O[C@H](Cc2ccccc2)[C@@H]2[C@H]3C=CCCC=C3CN2[C@H]1Cc1ccc(O)cc1`, the z-score is 1.28 in [1]; -2.92 (inactive) in assay [2]; 0.303 (inactive) in assay [3]; 0.118 (inactive) in assay [5]; -0.0533 (inactive) in assay [6]; 0.616 (inactive) in assay [7]. Further, the results for the z-score in assay [8] and in assay [9] were 0.746 (inactive) and -0.095, respectively. For the same molecule, the composite z-score in assay [4] was -0.259 (inactive); in assay [10] it was 0.269.
For `CCOC(=O)C[C@H]1[C@H](OC(=O)Cc2ccc3c(c2)OCO3)[C@@H](NC(=O)Cc2ccc(OC)cc2)c2cc(OCCCO)ccc2N1C(=O)Cc1ccc(OC)cc1`, the z-score in assay [1] is -0.354; in assay [2], -0.605 (inactive); in assay [3] it was 0.594 (inactive); in assay [5] it was 0.501 (inactive); in [6], -1.62 (inactive); in assay [7], 1.44 (inactive). The z-score in assay [8] was 1.94 (inactive); in assay [9], 1.02. Moreover, the composite z-score in assay [4] is -1.72 (inactive); in assay [10] it was -0.207.
As for `CCCC#C[Si](O[C@H](CC)c1cn(Cc2ccccc2)nn1)(C(C)C)C(C)C`, the z-score is -0.394 in assay [1]; -14.2 (active) in assay [2]; -1.05 (inactive) in assay [3]; 0.0763 (inactive) in assay [5]; -0.0787 (inactive) in assay [6]; -0.393 (inactive) in assay [7]. The z-score in assay [8] was -0.195 (inactive); in assay [9], -0.754. Further, the results for the composite z-score in [4] and in assay [10] were -0.205 (inactive) and -0.173, respectively.
As for `COCCOC(=O)N1C(=O)[C@@]2(c3cc(C#CCCO)ccc31)[C@H](c1ccc(OCCO)cc1)N1[C@H](c3ccccc3)[C@H](c3ccccc3)OC(=O)[C@H]1[C@@H]2C(=O)N1CCCCCCC1`, the z-score was -0.21 in [1]; 0.532 (inactive) in [2]; -0.292 (inactive) in assay [3]; 1.68 (inactive) in [5]; 1.13 (inactive) in assay [6]; -0.442 (inactive) in assay [7]. Further, the figures for the z-score in [8] and in assay [9] were -0.457 (inactive) and -0.621, respectively. Moreover, the composite z-score in assay [4] was -0.0613 (inactive); in assay [10] it was 0.152.
As for `O=C(NC1CC1)[C@@H]1c2ccccc2C(=O)N(Cc2ccc(OC(F)(F)F)cc2)[C@H]1c1ccc(CO)cc1`, the z-score in assay [1] is 1.26; in assay [2], -0.327 (inactive); in assay [3] it was 1.23 (inactive); in [5], -0.233 (inactive); in assay [6], -0.544 (inactive); in assay [7], 0.392 (inactive). The z-score is 1.11 (inactive) in [8] and 0.718 in assay [9]. Also, the composite z-score in [4] is 0.347 (inactive); in [10], -0.239.
As for `CC(C)=C1C(=O)C(c2ccccc2)=C2CN3C(=O)N(CCc4ccccc4)C(=O)[C@]3(C)[C@H]21`, the z-score was -0.823 in assay [1]; -0.0416 (inactive) in assay [2]; -1.56 (inactive) in assay [3]; -0.0424 (inactive) in assay [5]; 0.119 (inactive) in assay [6]; -0.575 (inactive) in assay [7]. Also, the z-score is -0.456 (inactive) in [8] and -1.52 in assay [9]. Moreover, the composite z-score was -0.757 (inactive) in assay [4] and 0.387 in [10].
With `CCOC(=O)C[C@H]1[C@H](OC(=O)Cc2ccc3c(c2)OCO3)[C@@H](NC(=O)c2ccc3ccccc3n2)c2cc(OCCCO)ccc2N1C(=O)Cc1ccc(OC)cc1`, the z-score in assay [1] was 1.14; in assay [2], -1.17 (inactive); in assay [3], -0.175 (inactive); in assay [5], 0.477 (inactive); in assay [6] it was -0.925 (inactive); in assay [7] it was 1.12 (inactive). In addition, the z-score in [8] was 1.6 (inactive); in assay [9], 0.29. In addition, the composite z-score in assay [4] is -1.55 (inactive); in assay [10], -0.232.
For `CC(C)N1C(=O)c2ccccc2[C@@H](C(=O)NCC(F)(F)F)[C@@H]1c1ccc(CO)cc1`, the z-score in [1] was 0.4; in [2], -0.102 (inactive); in [3], 0.0516 (inactive); in assay [5], -0.0807 (inactive); in assay [6] it was 0.436 (inactive); in [7] it was -0.196 (inactive). For the same molecule, the figures for the z-score in assay [8] and in assay [9] were -0.484 (inactive) and 0.236, respectively. The values for the composite z-score in assay [4] and in assay [10] were -0.262 (inactive) and -0.111, respectively.
For `COCCOC(=O)N1C(=O)[C@@]2(c3cc(C#CCC(C(=O)OC)C(=O)OC)ccc31)[C@H](c1ccc(O)cc1)N1[C@H](c3ccccc3)[C@H](c3ccccc3)OC(=O)[C@H]1[C@@H]2C(=O)Nc1nc2ccccc2s1`, the z-score in assay [1] was 0.623; in assay [2], -0.146 (inactive); in assay [3], -1.05 (inactive); in [5], 0.321 (inactive); in assay [6], 0.559 (inactive); in assay [7], -0.709 (inactive). In addition, the z-score in [8] was -0.961 (inactive); in [9], -0.157. Moreover, the composite z-score in assay [4] is -1 (inactive); in [10], -0.138.
Take `COc1ccc(C#Cc2ccc3c(c2)[C@]2(C(=O)N3)[C@H](C(=O)O)[C@H]3C(=O)O[C@H](c4ccccc4)[C@H](c4ccccc4)N3[C@@H]2c2ccccc2OCCO)cc1`: the z-score in [1] was -0.638; in [2] it was 0.0196 (inactive); in assay [3], -2.53 (inactive); in assay [5], 3.23 (inactive); in [6], 2.48 (inactive); in assay [7] it was 0.761 (inactive). For the same molecule, the values for the z-score in assay [8] and in [9] were -0.183 (inactive) and -5.64, respectively. Moreover, the values for the composite z-score in assay [4] and in [10] were -3.86 (inactive) and 0.013, respectively.
`COCCOC(=O)N1C(=O)[C@@]2(c3cc(C#CCC(C(=O)OC)C(=O)OC)ccc31)[C@H](C(=O)Nc1nc3ccccc3s1)[C@H]1C(=O)O[C@H](c3ccccc3)[C@H](c3ccccc3)N1[C@@H]2c1ccc(OCCO)cc1`: the z-score in [1] was 0.318; in assay [2], 1.18 (inactive); in assay [3], 0.961 (inactive); in [5] it was 2.54 (inactive); in assay [6] it was 2.25 (inactive); in assay [7], -0.0125 (inactive). For the same molecule, the z-score is 0.972 (inactive) in assay [8] and -0.177 in assay [9]. The composite z-score in [4] is -0.859 (inactive); in assay [10], 0.214.
Consider `COC(=O)[C@]1(CCC(=O)OC(C)(C)C)N=C(c2ccc(OCCCO)cc2)O[C@@H]1c1ccccc1N=[N+]=[N-]`, for which the z-score in [1] is -0.223; in [2], 0.887 (inactive); in assay [3], -2.56 (inactive); in assay [5], 1.31 (inactive); in [6], 2.29 (inactive); in assay [7], 0.844 (inactive). For the same molecule, the z-score in [8] is 0.182 (inactive); in assay [9] it was -2.15. Moreover, the composite z-score is 0.878 (inactive) in assay [4] and 0.0037 in assay [10].
